Screening results: PubChem BioAssay, National Center for Advancing Translational Sciences (NCATS)
PLK1 PBD inh: qHTS for Inhibitors of PLK1-PDB (polo-like kinase 1 - polo-box domain): Primary Screen; hit rate 2.8% among 360,000; Serine/threonine-protein kinase PLK1 (Homo sapiens), P53350; Plk1 PBD binding of FITC phosphopeptide, fluorescence polarization; Potency, µM, usual class: inhibitors; also: series mostly up to about 57 µM; nearly all actives have a fitted effect of over 65% in size
TDP1 cell noCPT: qHTS for Inhibitors of human tyrosyl-DNA phosphodiesterase 1 (TDP1): qHTS in cells in absence of CPT | Potency, µM (top dose mostly 46.2 µM), hits mostly inhibitors | DT40 Tdp1-/- hTDP1 cells, no CPT, ATP luminescence, 48 h | hit rate 15% among 420,000; also: nearly all actives have a fitted effect of over 55% in size
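No-CPT arm: Tdp1-/-;hTDP1 DT40 cells (400/well) plus compounds, incubated ≥48 hr at 37 °C. Readout CellTiter-Glo luminescence.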
GCN5L2 inh: qHTS Assay for Inhibitors of GCN5L2; Histone acetyltransferase KAT2A (Homo sapiens), Q92830; AID 504327, 2011; hit rate 0.21% among 390,000; Potency, µM (doses to about 58.9 µM), usual class: inhibitors; GCN5L2 HAT assay, ThioGlo1 CoA-SH fluorescence
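ThioGlo1-coupled HAT assay: 20nM GCN5L2, 70uM acetyl-CoA, 75uM H3(1-25) peptide, pH 7.5. Fluorescence read at 340/540nm at start and after 20 min at room temperature.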
DT40 TDP1 CPT: qHTS for Inhibitors of human tyrosyl-DNA phosphodiesterase 1 (TDP1): qHTS in cells in presence of CPT; chicken DT40 Tdp1-/-;hTDP1 cells + 20 nM CPT, ATP luminescence, 48 h; Potency, µM (top dose mostly 46.2 µM), hits mostly inhibitors; hit rate 12% among 420,000; also: nearly all actives have a fitted effect of over 55% in size
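Chicken DT40 Tdp1-/- cells stably complemented with human TDP1 were seeded at 400 cells/well in medium containing 20 nM camptothecin, exposed to pin-transferred compounds, and grown at 37 °C for at least 48 hr. Viability was read as ATP luminescence.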
VDR inh: Inhibitors of the vitamin D receptor (VDR): qHTS; Vitamin D3 receptor (Homo sapiens), P11473; VDR-SRC2-3 peptide fluorescence polarization, 2 h; Potency, µM, hits mostly inhibitors; hit rate 0.93% among 400,000; AID 504847, 2011
Target sequence (P11473 whole entry, looked up): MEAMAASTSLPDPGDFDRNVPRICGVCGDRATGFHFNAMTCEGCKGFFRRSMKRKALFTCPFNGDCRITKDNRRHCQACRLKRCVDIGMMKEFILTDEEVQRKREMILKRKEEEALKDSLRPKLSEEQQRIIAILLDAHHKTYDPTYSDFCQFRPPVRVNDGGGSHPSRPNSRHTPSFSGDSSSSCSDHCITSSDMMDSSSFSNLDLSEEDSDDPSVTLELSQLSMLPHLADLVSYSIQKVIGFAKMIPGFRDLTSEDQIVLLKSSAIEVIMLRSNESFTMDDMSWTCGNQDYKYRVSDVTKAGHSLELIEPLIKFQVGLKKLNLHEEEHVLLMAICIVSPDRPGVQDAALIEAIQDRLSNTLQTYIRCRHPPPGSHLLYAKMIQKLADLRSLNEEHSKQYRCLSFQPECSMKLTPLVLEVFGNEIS
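Inhibition of the VDR/SRC2-3 peptide interaction is quantified by fluorescence polarization. Compounds (23 nl, pintool) incubate with the reagents for 2 hours at ambient room temperature.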
TDP1 inh: qHTS Assay for Inhibitors of Tyrosyl-DNA Phosphodiesterase (TDP1). hit rate 0.28% among 350,000. Tyrosyl-DNA phosphodiesterase 1 (Homo sapiens), Q9NUW8. recombinant TDP1, AlphaScreen DNA substrate cleavage. Potency, µM (titrated, usually from 130 µM), actives largely listed as inhibitors. AID 485290, 2010; also: nearly all actives have a fitted effect of over 40% in size
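AlphaScreen read-out: signal falls as enzyme removes the 3' tyrosine-FITC from a 5'-biotinylated DNA oligo (15 nM, 5 min, RT). Enzyme was E. coli-made recombinant Tdp1 at 1 nM, exposed to compound for 15 min beforehand; beads 10 ug/ml, 10 min.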
Hits are given with their value; [ ] = dose if it differs, or a comment. A selection: hits, their analogues and other compounds. The true share with any hit is near 18%. Calls follow the shape of the dose curve; as a rule, active = well fitted curve in the direction sought with a large enough effect; inconclusive = small, poorly fitted or top-dose-only effect, or another doubt; inactive = no such curve, though single readings can be large; an effect the other way counts as inactive or inconclusive.

`C[C@@]12C(=O)Nc3ccc(Br)cc3C(=O)N1[C@H]1c3ccccc3OC[C@@H]1[C@@H]2c1ccccc1` gave PLK1 PBD inh inactive, TDP1 cell noCPT inconclusive, GCN5L2 inh inactive, DT40 TDP1 CPT inconclusive, VDR inh inactive and TDP1 inh inactive.
For C/C(=N\NC(=O)c1ccccc1OCc1ccc(F)cc1)c1ccccn1 the results were PLK1 PBD inh inactive, TDP1 cell noCPT 5.2µM, GCN5L2 inh inactive, DT40 TDP1 CPT 4.6µM, VDR inh inactive and TDP1 inh inactive.
`CC(=O)Nc1ccc(SC[C@H](Cc2ccccc2)N2CCN(CCc3ccccc3)CCC2=O)cc1` gave PLK1 PBD inh 12µM, TDP1 cell noCPT inconclusive, GCN5L2 inh inactive, DT40 TDP1 CPT inconclusive, VDR inh inconclusive and TDP1 inh inactive.
For Cc1ccc(CN2CC(C(=O)NCCC3=CCCCC3)CC2=O)cc1 (stereo unspecified) the results were PLK1 PBD inh inactive, TDP1 cell noCPT inactive, GCN5L2 inh inactive, DT40 TDP1 CPT inactive, VDR inh inactive and TDP1 inh inactive.
For C=CCc1cc(Cl)ccc1OCCOCCNC(C)CC (stereo unspecified) the results were PLK1 PBD inh inactive, TDP1 cell noCPT inconclusive, GCN5L2 inh inactive, DT40 TDP1 CPT inconclusive and VDR inh inactive.
`Cc1ccc(S(=O)(=O)N2CCC(=O)N(CCOCc3ccc(Cl)cc3)CC2)cc1` gave PLK1 PBD inh inactive, TDP1 cell noCPT 16µM, GCN5L2 inh inactive, DT40 TDP1 CPT 12µM, VDR inh inactive and TDP1 inh inactive.
For COC(=O)c1ccc(N2CCN(C(C)=O)CC2)c(NC(=O)COc2ccccc2C)c1 the results were PLK1 PBD inh inactive, TDP1 cell noCPT inactive, GCN5L2 inh inactive, DT40 TDP1 CPT inactive, VDR inh inactive and TDP1 inh inactive.
`CSc1ncc(Cl)c(C(=O)Nc2ccc(S(=O)(=O)Nc3nccc(C)n3)cc2)n1` gave PLK1 PBD inh inactive, TDP1 cell noCPT 10.3µM, GCN5L2 inh inactive, DT40 TDP1 CPT inconclusive, VDR inh inactive and TDP1 inh inactive.
Screening O=C(Nc1ccc(NC(=O)c2ccccc2Cl)nc1)c1ccncc1 returned PLK1 PBD inh inactive, TDP1 cell noCPT inconclusive, GCN5L2 inh inactive, DT40 TDP1 CPT inconclusive, VDR inh inactive and TDP1 inh inactive.
Screening Cc1ccc2oc(=O)c3cc(C(=O)NCCCN4CCCCCC4)sc3c2c1 returned PLK1 PBD inh inactive, TDP1 cell noCPT inconclusive, GCN5L2 inh inactive, DT40 TDP1 CPT inconclusive, VDR inh inactive and TDP1 inh inactive.
For Cn1c(NCCO)nc2c1c(=O)n(Cc1cccc(F)c1)c(=O)n2C the results were TDP1 cell noCPT inactive, GCN5L2 inh inactive, DT40 TDP1 CPT inactive and VDR inh inactive.
Screening CC(C)(C)c1ccc(C(=O)N2CCC(C(=O)NC3CCCCCC3)CC2)cc1 returned PLK1 PBD inh inactive, TDP1 cell noCPT 21µM, GCN5L2 inh inactive, DT40 TDP1 CPT inconclusive and VDR inh inactive.
For COc1cc(/C=N/NC(=S)NCc2ccccc2)ccc1OCC#N the results were PLK1 PBD inh inactive, TDP1 cell noCPT 23µM, GCN5L2 inh inactive, DT40 TDP1 CPT 21µM, VDR inh inconclusive and TDP1 inh inactive.
Screening Cc1cc(NC(=O)C(C)SCC(=O)N(Cc2ccccc2)c2ccccc2)no1 (stereo unspecified) returned PLK1 PBD inh inactive, TDP1 cell noCPT inconclusive, GCN5L2 inh inactive, DT40 TDP1 CPT inactive, VDR inh inactive and TDP1 inh inactive.
`O=C(O)CC(C(=O)O)N1C(=O)/C(=C/c2ccc(-c3nc4ccccc4s3)o2)SC1=S` (stereo unspecified) gave PLK1 PBD inh inactive, TDP1 cell noCPT inactive, GCN5L2 inh inconclusive, DT40 TDP1 CPT inactive and VDR inh 50µM.
For COc1ccc(C(CC(=O)O)NS(=O)(=O)c2ccc3c(c2)N(C(C)=O)CC(C)O3)cc1 (stereo unspecified) the results were PLK1 PBD inh 27µM, TDP1 cell noCPT inactive, GCN5L2 inh inactive, DT40 TDP1 CPT inactive, VDR inh inactive and TDP1 inh inactive.
`COc1cccc(C(O)c2nc(-c3ccc4ccccc4c3)cs2)c1` (stereo unspecified) gave PLK1 PBD inh inactive, TDP1 cell noCPT inactive and DT40 TDP1 CPT inconclusive.
Screening O=C(NCCCN1CCCC1)c1cc2c(Cl)nc3ccccc3c2s1 returned PLK1 PBD inh inactive, TDP1 cell noCPT 11.6µM, GCN5L2 inh inactive, DT40 TDP1 CPT 14.6µM, VDR inh inactive and TDP1 inh inactive.
COc1ccc(NC(=O)N(C)C[C@H]2Oc3ccc(NC(=O)NC4CCCCC4)cc3C(=O)N([C@H](C)CO)C[C@@H]2C)cc1 was read as PLK1 PBD inh inactive, TDP1 cell noCPT inactive, GCN5L2 inh inactive, DT40 TDP1 CPT inactive, VDR inh inactive and TDP1 inh inactive.
`Cc1cc2n(n1)CCC(=O)N2Cc1ccc(C(=O)Nc2cccc(C(F)(F)F)c2)cc1` gave TDP1 cell noCPT 15µM, GCN5L2 inh inactive, DT40 TDP1 CPT 15µM, VDR inh inactive and TDP1 inh inactive.
Cc1cccc(C(=O)NNC2=C(C(=O)C(F)(F)F)CCC2)c1O was read as PLK1 PBD inh inconclusive, TDP1 cell noCPT 13µM, GCN5L2 inh inactive, DT40 TDP1 CPT 6.5µM, VDR inh inactive and TDP1 inh inactive.
For Brc1ccc2ncnc(Nc3cccc4ccccc34)c2c1 the results were PLK1 PBD inh inactive, TDP1 cell noCPT inconclusive, GCN5L2 inh inactive, DT40 TDP1 CPT inconclusive, VDR inh inactive and TDP1 inh inactive.
CCOc1cc(/C=C2/C(=O)NN(c3cccc(Cl)c3)C2=O)ccc1O was read as PLK1 PBD inh inconclusive, TDP1 cell noCPT inactive, GCN5L2 inh inactive, DT40 TDP1 CPT inactive, VDR inh inconclusive and TDP1 inh inactive.
`O=C(Nc1ccccn1)C1CCN(c2ncnc3c2nc2n3CCCCC2)CC1` gave PLK1 PBD inh inactive, TDP1 cell noCPT inconclusive, GCN5L2 inh inactive, DT40 TDP1 CPT 2.31µM, VDR inh inactive and TDP1 inh inactive.
For CCOC(=O)c1c(NC(=O)COc2ccc(Cl)cc2Cl)sc2c1CCCCC2 the results were TDP1 cell noCPT inactive, GCN5L2 inh inactive, DT40 TDP1 CPT inactive, VDR inh inactive and TDP1 inh inactive[12.3 µM].
For CCN(CC)c1ccc(S(=O)(=O)N2CCOCC2)cc1NC(=O)CNCc1cccc(Cl)c1 the results were PLK1 PBD inh inactive, TDP1 cell noCPT 14.6µM, DT40 TDP1 CPT 18.4µM and VDR inh inactive.
For COC(=O)[C@]1(C)N[C@H](CN(C)C(=O)Nc2ccc(C)cc2)[C@@H]2C(=O)N(C)C(=O)[C@@H]21 the results were PLK1 PBD inh inactive, TDP1 cell noCPT inactive, GCN5L2 inh inactive, DT40 TDP1 CPT inactive, VDR inh inactive and TDP1 inh inactive.
OCCNc1ncnc2c1ncn2[C@H]1CN(Cc2ccc(-c3ccccc3)cc2)C[C@@H](CO)O1 was read as PLK1 PBD inh inactive, TDP1 cell noCPT inconclusive and DT40 TDP1 CPT inconclusive.
O=Nc1ccc(NO)cc1 was read as TDP1 inh inactive.
